Test results reported in PubChem BioAssay (EPA / NIEHS).
Active and inactive are the calls of the source. How the source made its calls: active means hit-call score of the fitted dose curve at least 0.9, where 1 is the maximum; inactive means score below 0.9.

Legend:
Details in all cases: mRNA level, 48 h; actives raise or lower the signal
[1] = read-out: sulfotransferase 2A1 (SULT2A1), SULT2A1 (gene 6822); test: LTEA_HepaRG_SULT2A1: Life Technologies and Expression Analysis (LTEA) Assay for sulfotransferase 2A1 (SULT2A1) using HepaRG (AID 2283531)
Method in brief: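 HepaRG human liver cells, 48 h exposure in serum-free induction medium to 8 half-log concentrations topping at 100 µM (0.5% DMSO), duplicate wells. SULT2A1 mRNA measured by TaqMan qRT-PCR, normalized to ACTB/GAPDH/POLR2A; bidirectional fit against DMSO.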

[2] = read-out: Transforming Growth Factor (TGFA), TGFA (gene 7039); test: LTEA_HepaRG_TGFA: Life Technologies and Expression Analysis (LTEA) Assay for Transforming Growth Factor (TGFA) using HepaRG (AID 2283532)
Method in brief: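 Differentiated human HepaRG cells, plated 48 h then switched to serum-free induction medium, were exposed in duplicate for 48 h to 8-point half-log series from 100 uM in 0.5% DMSO. TGFA mRNA measured by qRT-PCR, normalized to ACTB/GAPDH/POLR2A, bidirectional fit versus DMSO.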

[3] = read-out: Transforming Growth Factor (TGFB1), TGFB1 (gene 7040); test: LTEA_HepaRG_TGFB1: Life Technologies and Expression Analysis (LTEA) Assay for Transforming Growth Factor (TGFB1) Transporter using HepaRG (AID 2283533)
Method in brief: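 Differentiated HepaRG cells exposed 48 hr in serum-free induction medium to eight half-log concentrations up to 100 uM (0.5% DMSO), duplicate; TGFB1 mRNA by TaqMan qRT-PCR normalised to ACTB, GAPDH, POLR2A; bidirectional fit against DMSO.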

[4] = read-out: TIMP1, TIMP1 (gene 7076); test: LTEA_HepaRG_TIMP1: Life Technologies and Expression Analysis (LTEA) Assay for TIMP1 using HepaRG (AID 2283534);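 on outcome: TaqMan qRT-PCR signal normalized to ACTB GAPDH and POLR2A housekeeping genes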
Method in brief: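 Differentiated HepaRG cells exposed 48 h in serum-free induction medium, duplicates, eight half-log concentrations from 100 uM in 0.5% DMSO. TIMP1 mRNA by qRT-PCR normalized to ACTB, GAPDH, POLR2A; bidirectional fitting against DMSO.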

[5] = read-out: Tumor necrosis factor receptor 1 (TNFRSF1A), TNFRSF1A (gene 7132); test: LTEA_HepaRG_TNFRSF1A: Life Technologies and Expression Analysis (LTEA) Assay for Tumor necrosis factor receptor 1 (TNFRSF1A) using HepaRG (AID 2283535)
Method in brief: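 Differentiated HepaRG cells in serum-free induction medium, exposed 48 h in duplicate to 8 half-log concentrations up to 100 uM in 0.5% DMSO. TNFRSF1A mRNA by Fluidigm TaqMan qRT-PCR, normalized to ACTB, GAPDH, POLR2A; bidirectional fit.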

[6] = read-out: Thyroid Hormone Responsive (THRSP), THRSP (gene 7069); test: LTEA_HepaRG_THRSP: Life Technologies and Expression Analysis (LTEA) Assay for Thyroid Hormone Responsive (THRSP) using HepaRG (AID 2283536)
Method in brief: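 Differentiated human HepaRG cells were exposed in duplicate for 48 h in serum-free induction medium to eight concentrations (top 100 uM, half-log steps, 0.5% DMSO). Expression was quantified by TaqMan qRT-PCR, normalized to ACTB, GAPDH and POLR2A, with bidirectional fitting against DMSO.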

[7] = read-out: Cellular tumor antigen p53 (Homo sapiens) (UniProt P04637); test: LTEA_HepaRG_TP53: Life Technologies and Expression Analysis (LTEA) Assay for Tumor Protein P53 (TP53) using HepaRG (AID 2283537)
Method in brief: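 Gain or loss of TP53 mRNA signal is scored relative to 0.5% DMSO after 48 h chemical treatment of HepaRG liver cells, tested in duplicate at eight half-log concentrations up to 100 uM.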

[8] = read-out: UDP glucuronosyltransferase (UGT1A1), UGT1A1 (gene 54658); test: LTEA_HepaRG_UGT1A1: Life Technologies and Expression Analysis (LTEA) Assay for UDP glucuronosyltransferase (UGT1A1) using HepaRG (AID 2283538)
Method in brief: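 HepaRG cells, 0.5% DMSO vehicle, 48 h exposure in serum-free induction medium to 8-point half-log series topping at 100 uM, in duplicate. UGT1A1 mRNA by Fluidigm qRT-PCR, normalized to ACTB/GAPDH/POLR2A; bidirectional fit versus DMSO.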

[9] = read-out: UDP glucuronosyltransferase (UGT1A6), UGT1A6 (gene 54578); test: LTEA_HepaRG_UGT1A6: Life Technologies and Expression Analysis (LTEA) Assay for UDP glucuronosyltransferase (UGT1A6) using HepaRG (AID 2283539)
Method in brief: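 Differentiated HepaRG cells, ~100,000/well, were exposed for 48 h in serum-free induction medium with 0.5% DMSO to 8-point half-log series topping at 100 uM, in duplicate. mRNA measured by Fluidigm TaqMan qRT-PCR, normalized to ACTB, GAPDH and POLR2A.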

[10] = read-out: X-box binding protein 1 (XBP1), XBP1 (gene 7494); test: LTEA_HepaRG_XBP1: Life Technologies and Expression Analysis (LTEA) Assay for X-box binding protein 1 (XBP1) using HepaRG (AID 2283540)
Method in brief: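 Differentiated human HepaRG cells in serum-free induction medium exposed 48 h in duplicate to eight half-log concentrations up to 100 uM in 0.5% DMSO. XBP1 mRNA measured by Fluidigm TaqMan qRT-PCR, normalized to ACTB, GAPDH, POLR2A; bidirectional fitting against DMSO.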

Sequence of Cellular tumor antigen p53 (Homo sapiens) (P04637 whole entry, looked up): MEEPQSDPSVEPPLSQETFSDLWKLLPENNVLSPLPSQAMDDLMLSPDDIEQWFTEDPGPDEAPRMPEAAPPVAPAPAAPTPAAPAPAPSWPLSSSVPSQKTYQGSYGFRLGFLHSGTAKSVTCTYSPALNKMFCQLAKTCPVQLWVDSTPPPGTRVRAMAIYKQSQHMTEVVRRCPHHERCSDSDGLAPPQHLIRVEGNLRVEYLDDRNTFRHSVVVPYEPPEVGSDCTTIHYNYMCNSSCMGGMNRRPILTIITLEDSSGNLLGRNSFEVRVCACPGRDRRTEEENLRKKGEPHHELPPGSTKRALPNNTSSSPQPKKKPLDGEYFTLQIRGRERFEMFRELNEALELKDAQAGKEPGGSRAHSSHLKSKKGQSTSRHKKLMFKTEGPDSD

CC(C)(O)c1coc(S(=O)(=O)NC(=O)Nc2c3c(cc4c2CCC4)CCC3)c1
outcome [1]: inactive
outcome [2]: inactive
outcome [3]: inactive
outcome [4]: inactive
outcome [5]: inactive
outcome [6]: inactive
outcome [7]: inactive
AC50 [8]: 21.5 µM (active)
outcome [9]: inactive
outcome [10]: inactive

Clc1nc(Cl)c(Cl)c(Cl)c1Cl
outcome [1]: inactive
outcome [2]: inactive
outcome [3]: inactive
outcome [4]: inactive
outcome [5]: inactive
outcome [6]: inactive
outcome [7]: inactive
outcome [8]: inactive
outcome [9]: inactive
outcome [10]: inactive

COCCOc1cc2cc(C(=O)NC3CCN(C(C)C)CC3)n(CC(=O)Nc3ccc(Cl)cn3)c2cn1
outcome [1]: inactive
outcome [2]: inactive
outcome [3]: inactive
AC50 [4]: 18.2 µM (active)
outcome [5]: inactive
AC50 [6]: 51.5 µM (active)
outcome [7]: inactive
AC50 [8]: 82.2 µM (active)
outcome [9]: inactive
AC50 [10]: 12.1 µM (active)

Cc1[nH]cnc1C[C@H]1CCc2c(C)c3ccccc3n2C1=O
AC50 [1]: 63.6 µM (active)
outcome [2]: inactive
outcome [3]: inactive
outcome [4]: inactive
AC50 [5]: 63.7 µM (active)
outcome [6]: inactive
AC50 [7]: 73.7 µM (active)
AC50 [8]: 64.3 µM (active)
AC50 [9]: 33.5 µM (active)
AC50 [10]: 10.4 µM (active)

CC1=CC(=O)CC(C)(C)C1
outcome [1]: inactive
outcome [2]: inactive
outcome [3]: inactive
outcome [4]: inactive
outcome [5]: inactive
outcome [6]: inactive
outcome [7]: inactive
outcome [8]: inactive
outcome [9]: inactive
outcome [10]: inactive

C=CC(=C)CCC=C(C)C
outcome [1]: inactive
outcome [2]: inactive
outcome [3]: inactive
outcome [4]: inactive
outcome [5]: inactive
outcome [6]: inactive
outcome [7]: inactive
outcome [8]: inactive
outcome [9]: inactive
outcome [10]: inactive

Nc1ccc(Nc2ccccc2)cc1
outcome [1]: inactive
outcome [2]: inactive
outcome [3]: inactive
outcome [4]: inactive
outcome [5]: inactive
outcome [6]: inactive
outcome [7]: inactive
AC50 [8]: 50 µM (active)
outcome [9]: inactive
outcome [10]: inactive

Cn1cnc([N+](=O)[O-])c1Sc1ncnc2nc[nH]c12
outcome [1]: inactive
outcome [2]: inactive
AC50 [3]: 12.8 µM (active)
outcome [4]: inactive
outcome [5]: inactive
AC50 [6]: 10.7 µM (active)
outcome [7]: inactive
AC50 [8]: 0.754 µM (active)
AC50 [9]: 3.9 µM (active)
outcome [10]: inactive

C1N2CN3CN1CN(C2)C3
outcome [1]: inactive
outcome [2]: inactive
outcome [3]: inactive
outcome [4]: inactive
outcome [5]: inactive
outcome [6]: inactive
outcome [7]: inactive
outcome [8]: inactive
outcome [9]: inactive
outcome [10]: inactive

O=c1[nH]c2ccc(S(=O)CCN3CCC(Cc4ccc(F)cc4)CC3)cc2o1 (stereo not given)
outcome [1]: inactive
outcome [2]: inactive
outcome [3]: inactive
outcome [4]: inactive
outcome [5]: inactive
AC50 [6]: 85.5 µM (active)
outcome [7]: inactive
outcome [8]: inactive
outcome [9]: inactive
outcome [10]: inactive
